Assay results: PubChem BioAssay AID1159580 (chemical genetic matrix, 2015)
“And” between values parts separate entries of the source, which are not always exact repeats. Equal values may be shown once. About 2,000 (36%) of roughly 5,500 compounds were called active. Another 18% or so got no clear call; they are omitted. Cut-off read from the data, not from the text of the source: active = normalized growth mostly below about 0.91 (no sharp cut-off); inconclusive = no clear call, values can overlap the other calls; inactive = mostly above about 0.92. This is one part of the list.

Assay: chemical genetic growth profiling, strain panel (AID 1159580);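 note: tested at 20 µM; growth read once vehicle control cultures reached saturation at 30 °C; 1 = growth at the plate median or of vehicle wells; lower values mean less growth of the strain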
Conditions: growth OD

Measured: normalized growth

NC(N)=NCCCCN=C(N)N
inactive: S. cerevisiae deletion strains, locus YKL009W, strain mrt4, hits give low values 1 | S. cerevisiae deletion strains, locus YKL068W, hits give low values 0.988 | S. cerevisiae deletion strains, locus YKL085W, strain MDH1 (second series), hits give low values 1.03 | S. cerevisiae deletion strains, locus YKL085W, strain MDH1, hits give low values 1.03 | S. cerevisiae deletion strains, locus YKL160W, strain elf1, hits give low values 1.02 | S. cerevisiae deletion strains, locus YKL190W, strain CNB1, hits give low values 0.985 | S. cerevisiae deletion strains, locus YKR001C, strain vps1, hits give low values 1.01 | S. cerevisiae deletion strains, locus YKR026C, strain gcn3, hits give low values 0.995 | S. cerevisiae deletion strains, locus YKR091W, strain srl3, hits give low values 1 | S. cerevisiae deletion strains, locus YLL001W, strain dnm1, hits give low values 1.01 | S. cerevisiae deletion strains, locus YLL026W, hits give low values 1.01 | S. cerevisiae deletion strains, locus YLL041C, strain sdh2, hits give low values 0.986 | S. cerevisiae deletion strains, locus YLR027C, strain aat2, hits give low values 1 | S. cerevisiae deletion strains, locus YLR039C, strain RIC1, hits give low values 0.99 | S. cerevisiae deletion strains, locus YLR058C, strain SHM2, hits give low values 0.972 | S. cerevisiae deletion strains, locus YLR102C, strain apc9, hits give low values 0.993 | S. cerevisiae deletion strains, locus YLR113W, strain HOG1, hits give low values 0.97 | S. cerevisiae deletion strains, locus YLR221C, strain rsa3, hits give low values 1.04 | S. cerevisiae deletion strains, locus YLR258W, strain gsy2, hits give low values 1.01 | S. cerevisiae deletion strains, locus YLR262C, strain YPT6 (second series), hits give low values 1.02 | S. cerevisiae deletion strains, locus YLR262C, strain YPT6, hits give low values 0.963 | S. cerevisiae deletion strains, locus YLR268W, strain sec22, hits give low values 0.978 | S. cerevisiae deletion strains, locus YLR320W, strain mms22, hits give low values 1.05 | S. cerevisiae deletion strains, locus YLR330W, strain CHS5, hits give low values 0.993 | S. cerevisiae deletion strains, locus YLR342W, strain FKS1 (second series), hits give low values 1.03 | S. cerevisiae deletion strains, locus YLR342W, strain FKS1, hits give low values 0.993 | S. cerevisiae deletion strains, locus YLR357W, strain rsc2, hits give low values 0.998 | S. cerevisiae deletion strains, locus YLR370C, strain arc18, hits give low values 0.991 | S. cerevisiae deletion strains, locus YLR371W, strain rom2, hits give low values 0.95 | S. cerevisiae deletion strains, locus YLR384C, strain iki3, hits give low values 0.997 | S. cerevisiae deletion strains, locus YLR418C, strain cdc73, hits give low values 0.971 | S. cerevisiae deletion strains, locus YML016C, strain PPZ1, hits give low values 0.992 | S. cerevisiae deletion strains, locus YML032C, strain rad52, hits give low values 1.01 | S. cerevisiae deletion strains, locus YML120C, strain ndi1, hits give low values 0.998 | S. cerevisiae deletion strains, locus YML124C, strain tub3, hits give low values 0.997 | S. cerevisiae deletion strains, locus YMR058W, strain fet3, hits give low values 0.998 | S. cerevisiae deletion strains, locus YMR078C, strain ctf18, hits give low values 0.992 | S. cerevisiae deletion strains, locus YMR125W, strain sto1, hits give low values 0.963 | S. cerevisiae deletion strains, locus YMR129W, hits give low values 1 | S. cerevisiae deletion strains, locus YMR205C, strain PFK2, hits give low values 1.03 | S. cerevisiae deletion strains, locus YMR223W, strain ubp8, hits give low values 1.01 | S. cerevisiae deletion strains, locus YMR231W, strain pep5, hits give low values 0.993 | S. cerevisiae deletion strains, locus YMR263W, strain SAP30, hits give low values 0.953 and 0.994 | S. cerevisiae deletion strains, locus YMR307W, strain GAS1, hits give low values 1.06 and 0.991 | S. cerevisiae deletion strains, locus YNL067W, strain RPL9B, hits give low values 0.972 | S. cerevisiae deletion strains, locus YNL071W, strain lat1, hits give low values 0.991 | S. cerevisiae deletion strains, locus YNL128W, strain TEP1, hits give low values 0.92 and 0.999 | S. cerevisiae deletion strains, locus YNL153C, strain GIM3, hits give low values 0.978 | S. cerevisiae deletion strains, locus YNL175C, strain NOP13, hits give low values 1.01 | S. cerevisiae deletion strains, locus YNL183C, strain NPR1, hits give low values 0.92 | S. cerevisiae deletion strains, locus YNL197C, strain WHI3, hits give low values 1.02 | S. cerevisiae deletion strains, locus YNL209W, strain ssb2, hits give low values 1.01 | S. cerevisiae deletion strains, locus YNL224C, strain SQS1, hits give low values 1.01 | S. cerevisiae deletion strains, locus YNL233W, strain BNI4, hits give low values 0.979 | S. cerevisiae deletion strains, locus YNL248C, strain rpa49, hits give low values 0.967 | S. cerevisiae deletion strains, locus YNL250W, strain rad50, hits give low values 0.98 | S. cerevisiae deletion strains, locus YNL271C, strain bni1, hits give low values 0.994 | S. cerevisiae deletion strains, locus YNL298W, strain CLA4, hits give low values 0.994 | S. cerevisiae deletion strains, locus YNL307C, strain MCK1, hits give low values 1.01 | S. cerevisiae deletion strains, locus YNL322C, strain KRE1 (second series), hits give low values 1 | S. cerevisiae deletion strains, locus YNL322C, strain KRE1, hits give low values 0.977 | S. cerevisiae deletion strains, locus YNR049C, strain mso1, hits give low values 0.997 | S. cerevisiae deletion strains, locus YNR052C, strain pop2, hits give low values 0.997 | S. cerevisiae deletion strains, locus YOL006C, strain TOP1, hits give low values 0.957 | S. cerevisiae deletion strains, locus YOL012C, strain htz1 0.788 | S. cerevisiae deletion strains, locus YOL147C, strain pex11, hits give low values 0.993 | S. cerevisiae deletion strains, locus YOR001W, strain rrp6, hits give low values 0.97 | S. cerevisiae deletion strains, locus YOR061W, strain CKA2, hits give low values 0.955 | S. cerevisiae deletion strains, locus YOR069W, strain VPS5, hits give low values 0.999 | S. cerevisiae deletion strains, locus YOR070C, strain gyp1, hits give low values 1.02 | S. cerevisiae deletion strains, locus YOR080W, strain dia2, hits give low values 1.01 | S. cerevisiae deletion strains, locus YOR083W, strain WHI5 (second series), hits give low values 0.988 | S. cerevisiae deletion strains, locus YOR083W, strain WHI5, hits give low values 1.04 | S. cerevisiae deletion strains, locus YOR106W, strain vam3, hits give low values 1.03 | S. cerevisiae deletion strains, locus YOR136W, strain idh2, hits give low values 0.997 | S. cerevisiae deletion strains, locus YOR144C, strain elg1, hits give low values 0.999 | S. cerevisiae deletion strains, locus YOR184W, strain ser1, hits give low values 1.03 | S. cerevisiae deletion strains, locus YOR231W, strain MKK1, hits give low values 0.968 | S. cerevisiae deletion strains, locus YOR265W, strain rbl2, hits give low values 1.01 | S. cerevisiae deletion strains, locus YOR270C, strain vph1, hits give low values 0.991 | S. cerevisiae deletion strains, locus YOR290C, strain snf2, hits give low values 0.968 | S. cerevisiae deletion strains, locus YOR316C, strain cot1, hits give low values 0.988 | S. cerevisiae deletion strains, locus YPL051W, strain arl3, hits give low values 1.04 | S. cerevisiae deletion strains, locus YPL055C, strain LGE1, hits give low values 0.95 and 0.989 | S. cerevisiae deletion strains, locus YPL078C, strain atp4, hits give low values 1.01 | S. cerevisiae deletion strains, locus YPL106C, strain sse1, hits give low values 1.01 | S. cerevisiae deletion strains, locus YPL240C, strain hsp82, hits give low values 1.01 | S. cerevisiae deletion strains, locus YPL241C, strain CIN2, hits give low values 0.988 and 0.994 | S. cerevisiae deletion strains, locus YPL256C, strain CLN2, hits give low values 0.979 | S. cerevisiae deletion strains, locus YPR119W, strain clb2, hits give low values 1 | S. cerevisiae deletion strains, locus YPR141C, strain kar3, hits give low values 0.975 | S. cerevisiae deletion strains, locus YPR163C, strain tif3, hits give low values 1 | S. cerevisiae deletion strains, locus YPR167C, strain met16, hits give low values 0.988 | S. cerevisiae deletion strains, strain wtn01, hits give low values 0.983 | S. cerevisiae strains, strain wild type, hits give low values 0.998
